From PubChem BioAssay
USP7 inh = inhibitors of human USP7 deubiquitinase; Ubiquitin carboxyl-terminal hydrolase 7 (Homo sapiens), Q93009; purified USP7, Ub-rhodamine cleavage fluorescence; inhibition, % at 20 µM; 0.3% of 47,000 active; AID 1645854, 2021
USP17 block = inhibitors of human USP17 deubiquitinase; Ubiquitin carboxyl-terminal hydrolase 17-like protein 5 (Homo sapiens), A8MUK1; purified USP17, Ub-rhodamine cleavage fluorescence, 3 h; inhibition, % at 50 µM; 6.5% of 47,000 active
USP8 block = inhibitors of human USP8 deubiquitinase; Ubiquitin carboxyl-terminal hydrolase 8 (Homo sapiens), P40818; purified USP8, Ub-rhodamine cleavage fluorescence, 30 min; inhibition, % at 20 µM; 4.2% of 47,000 active
USP10 inh = inhibitors of human USP10 deubiquitinase. Ubiquitin carboxyl-terminal hydrolase 10 (Homo sapiens), Q14694. purified USP10, Ub-rhodamine fluorescence, 60 min. inhibition, % at 20 µM. 1.1% of 47,000 active. AID 1645856, 2021
Target sequence (Q14694 whole entry, looked up): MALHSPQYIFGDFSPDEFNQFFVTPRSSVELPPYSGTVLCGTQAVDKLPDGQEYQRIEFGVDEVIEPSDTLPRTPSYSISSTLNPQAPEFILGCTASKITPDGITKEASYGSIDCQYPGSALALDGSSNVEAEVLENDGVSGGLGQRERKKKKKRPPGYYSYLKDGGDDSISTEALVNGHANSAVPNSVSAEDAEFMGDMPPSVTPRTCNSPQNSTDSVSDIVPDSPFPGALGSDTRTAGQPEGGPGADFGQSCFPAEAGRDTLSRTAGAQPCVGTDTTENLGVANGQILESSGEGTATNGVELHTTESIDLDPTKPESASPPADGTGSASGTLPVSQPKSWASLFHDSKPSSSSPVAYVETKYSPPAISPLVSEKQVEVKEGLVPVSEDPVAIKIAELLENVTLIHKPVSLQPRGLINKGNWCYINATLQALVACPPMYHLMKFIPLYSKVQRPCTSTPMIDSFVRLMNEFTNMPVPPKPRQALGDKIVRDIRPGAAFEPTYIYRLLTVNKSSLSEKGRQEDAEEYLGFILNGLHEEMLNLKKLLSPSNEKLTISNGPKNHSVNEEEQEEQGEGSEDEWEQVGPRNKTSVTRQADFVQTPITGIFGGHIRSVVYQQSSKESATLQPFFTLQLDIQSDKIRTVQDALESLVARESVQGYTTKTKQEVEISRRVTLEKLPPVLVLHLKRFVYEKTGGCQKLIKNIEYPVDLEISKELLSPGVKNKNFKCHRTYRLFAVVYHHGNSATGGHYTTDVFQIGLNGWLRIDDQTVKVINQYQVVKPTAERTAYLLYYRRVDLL
UCHL1 inh = inhibitors of human UCHL1 deubiquitinase. 0.2% of 47,000 active. inhibition, % at 20 µM. purified UCHL1, Ub-rhodamine cleavage fluorescence. AID 1645859, 2021
OTUD3 block = inhibitors of human OTUD3 deubiquitinase. inhibition, % at 25 µM. 0.7% of 47,000 active. purified OTUD3, Ub-rhodamine fluorescence, 2 h
Each line names hits and unclear results; the compound was inactive in the other large screens. Hits are enriched below; roughly 9.2% of the tested compounds scored in any of these assays. No stated cut-off is given here; in the data, active means inhibition above about 30%; inactive means the rest.

Cc1nc(Nc2nnc(C)s2)cc(C2CCCN2C(=O)C2CCCC2)n1 (configuration not stated)	none
Clc1ccc(Cc2nnc(-c3cccnc3)o2)cc1	none
COc1ccc(C(C)=O)cc1CC(=O)Nc1nc2ccccc2[nH]1	USP17 block 59.2
CCOC(=O)c1noc2ncnc(N(C)c3cccc(Cl)c3)c12	none
CC1(C)CC(=O)C2(Cc3cc([N+](=O)[O-])ccc3N3CCCC32)C(=O)C1 (configuration not stated)	USP17 block 36.0
Cc1cccc(NC(=O)Cn2cnc(-c3noc(-c4ccccc4)n3)c2)c1C	USP8 block 72.6, OTUD3 block 37.1
CCc1ccccc1NC(=O)c1cc(-c2ccccc2)c(N2CCOCC2)s1	none
O=C(CSc1nc(-c2ccccc2)c2ccccc2n1)NCc1ccc(C(=O)O)cc1	none
O=C(/C=C/c1ccc2c(c1)OCO2)c1ccc(-n2cncn2)cc1	USP17 block 44.8
Cc1ccccc1CNC(=O)C1CCCN(S(=O)(=O)Cc2ccc(Cl)cc2)C1 (configuration not stated)	none
Cc1ccc(-n2nc3c(c2NC(=O)c2cc(C)cc(C)c2)CS(=O)C3)cc1 (configuration not stated)	none
Cc1cc(=O)n2c(n1)NC(N1CCOCC1)=NC2c1ccc(Cl)cc1 (configuration not stated)	none
O=C(Cn1cnc(-c2noc(-c3ccc(F)cc3)n2)c1)Nc1ccccc1F	USP8 block 66.7
COc1ccc(C(=O)Nc2ccc(-c3nc4ccccc4[nH]3)cc2)cc1S(=O)(=O)N1CCOCC1	USP17 block 51.5
CCc1nc(Nc2ccc3c(c2)SC2=NCCN23)c2oc3ccccc3c2n1	USP17 block 61.4
Cc1ccc(N(C(=O)CCCC(=O)Nc2ccccn2)C(C(=O)NC2CCCC2)c2ccc(F)cc2)cc1C (configuration not stated)	USP17 block 37
O=C(c1ccc(F)cc1)N1CCc2cc(-c3csc(Nc4ccccc4)n3)ccc21	none
Cc1ccc(CCNC(=O)CN2CCN(Cc3ccccc3C)C2=O)cc1	none
Cc1ccc(NCc2cc3c(C(C)(C)C)nn(-c4ccc(Cl)cc4)c3[nH]c2=O)cc1C	USP17 block 42.8, USP8 block 88.2
Cc1ccc(NC(=O)Cn2c(N3CCCCC3)nc(C)cc2=O)cc1	none
O=C(c1cccc(F)c1)N1CCCC1c1nc(-c2ccccc2)no1 (configuration not stated)	none
Cc1ccc2cc(NC(=O)c3ccco3)ccc2n1	none
Cc1cc(=O)n(CC(=O)NCc2ccccc2)c(N2CCCCC2)n1	none
Cc1cc(C)c(C#N)c(SCC(=O)Nc2c(C#N)cnn2-c2ccccc2)n1	USP17 block 37.1
COc1ccccc1COc1ccc2c(C)c(CC(=O)N3CC[C@@]4(O)CCCC[C@H]4C3)c(=O)oc2c1	none
COc1ccc(C2CCCCCN2C(=O)Cn2ccccc2=O)cc1 (configuration not stated)	USP8 block 67 (no result: USP17 block)
COc1ccc(OC)c(C(=O)Nc2ccc3c(c2)NC(=O)C(C)O3)c1 (configuration not stated)	none
c1ccc(-c2cc(NC3CC3)n3nc(-c4cccnc4)nc3n2)cc1	none
Cc1nn(-c2nc3ccccc3o2)c2c1C(c1ccc(F)cc1)CC(=O)N2 (configuration not stated)	none
COCCCNc1ccc(-c2ccc(C)c(S(=O)(=O)N3CCCC3)c2)nn1	none
Cc1nn(-c2cc(N(C)C)ncn2)c(C)c1CCC(=O)NCc1ccc(Cl)cc1	none
Nc1nc(SCC(=O)NC2CCCCC2)[nH]c(=O)c1NC(=O)c1ccco1	none
CSc1cccc(C(=O)Nc2sc3c(c2C(N)=O)CCC(C)C3)c1 (configuration not stated)	none
Cc1ccc(Oc2ccccc2NC(=O)CSc2nc(N)nc(N)n2)cc1	USP17 block 43
O=C(Nc1ccccc1)C1CCN(S(=O)(=O)c2cccc3cnccc23)CC1	none
O=C(Cc1nc(-c2ccccn2)n[nH]1)Nc1cccc(F)c1	none
COc1cn(-c2ccc(F)cc2)nc1C(=O)Nc1ccc(Cl)cc1Cl	USP8 block 48.8
CCc1nc(-c2cccc(NC(=O)C3CC(=O)N(c4ccc(C)c(C)c4)C3)c2)no1 (configuration not stated)	USP17 block 60, USP8 block 39
CS(=O)(=O)N1CCc2ccc(C(=O)Nc3ccc(F)cc3)cc21	USP17 block 33.1
CC(=O)Nc1ccc2nc(N3CCC(C(=O)N4CCN(C)CC4)CC3)cc(C)c2c1	USP8 block 31.3
CN1C(=O)COc2cc(-c3noc(C(=O)NCc4ccccc4)n3)ccc21	USP17 block 43.9
C[C@@]12c3ccc4c(c3C(=O)c3occ(c31)C(O)C[C@H]2O)CCC4=O (some centres not stated)	USP17 block 56.7
COc1cccc(C(=O)Nc2cccn3nc(C)nc23)c1	none
O=C(NCc1ccco1)c1cnn(-c2ccc(Cl)cc2)c1C(F)(F)F	none
O=C1CCCCCN1CC(=O)N1CCCCC1Cn1cccn1 (configuration not stated)	none
Cc1cc(C)c(-c2noc(C)n2)c(NC(=O)c2sccc2C)n1	none
O=S(=O)(c1cc(F)cc(F)c1)N1CCCn2c(nc3ccccc32)C1	USP17 block 31.7
O=C(c1ccco1)C1C2C(=O)N(c3ccc(Br)cc3)C(=O)C2C2c3ccccc3C=CN12 (configuration not stated)	USP8 block 46
Cc1nn(-c2ccccc2)c2c1c(C)c(CCC(=O)NCc1ccc(F)cc1)c(=O)n2C	USP17 block 37
COc1ccc(NC(=O)C2Oc3ccc(C)cc3NC2=O)cc1Cl (configuration not stated)	USP17 block 75.1
Clc1ccccc1CSc1ncnc2c1oc1ccccc12	USP17 block 41
Cc1ocnc1C(=O)N1CCC2(C/C=C/CCOc3ccccc3C(=O)NC2)CC1	none
Cc1noc(C2CN(C(=O)/C=C/c3ccc4c(c3)OCO4)C2)n1	none
Cc1cc(-c2cnc(NCc3ccc(F)cc3)nc2-c2ccco2)on1	USP17 block 33, USP8 block 35
Cn1c(COc2cccc3cccnc23)nnc1SCC(=O)c1ccc(Cl)cc1Cl	USP8 block 58, USP10 inh 36
c1ccc(CN2CCCn3nnc(Cn4ccnc4)c3C2)nc1	none
Cc1nn(-c2nc3ccccc3[nH]2)c2c1C(c1ccsc1)CC(=O)N2 (configuration not stated)	USP17 block 45
